High-throughput results: PubChem BioAssay, National Center for Advancing Translational Sciences (NCATS)
KCNH2 3.1 block = blocks the human KCNH2 3.1 channel isoform; activity change, % (tested at about 1.8 µM); U2OS KCNH2 3.1, thallium flux FluxOr; hits give low values; 0.95% of 340,000 active; AID 720553;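 active = maximum activity change below -70%; inconclusive = maximum activity change from -70% to -50%; inactive = maximum activity change above -50%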;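 also: thallium influx rate constant from kinetic fluorescence after stimulation buffer; % is scaled to controls: 0 for no effect and ±100 for the full control effect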
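Channel expression came from 3.1 mutant virus (1.77 x 10^8 /mL) applied to suspended U2OS cells for 4 h. Flux was tracked with FluxOr dye plus Red40 quencher, and kinetic rate constants normalized to controls.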
PTAP TSG101 blk = blocks PTAP/TSG101 interaction to inhibit HIV-1 budding. Q99816. Fluorescence polarization, FITC-PTAP peptide / Tsg101 binding. Potency, µM (highest dose often 115 µM), without a hit: top-dose activity change, negative = inhibition, most hits filed as inhibitors. 340,000 tested, under 10 active; active = well fitted inhibition curve with a large enough effect in the main read-out, with a control signal flat, not every such curve was filed as active; inconclusive = small, poorly fitted or top-dose-only effect, or effect the other way, or a change in a side signal; inactive = no such curve, though single readings can be large or run the other way; also: potency is read from the fitted curve at half-maximal effect; % of control where 0% means no effect
Target sequence (Q99816 whole entry, looked up): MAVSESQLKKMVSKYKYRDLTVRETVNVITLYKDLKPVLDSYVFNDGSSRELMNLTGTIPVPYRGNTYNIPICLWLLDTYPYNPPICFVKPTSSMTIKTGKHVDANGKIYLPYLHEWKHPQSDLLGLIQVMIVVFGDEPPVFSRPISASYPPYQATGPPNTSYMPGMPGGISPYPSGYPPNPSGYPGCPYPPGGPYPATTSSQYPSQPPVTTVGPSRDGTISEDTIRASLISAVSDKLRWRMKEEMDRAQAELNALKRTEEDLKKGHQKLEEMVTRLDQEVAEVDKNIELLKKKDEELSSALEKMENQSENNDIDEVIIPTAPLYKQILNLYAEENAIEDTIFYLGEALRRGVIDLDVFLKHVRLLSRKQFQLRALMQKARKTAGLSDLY
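Fluorescence polarization binding of Tsg101 binding domain (10 uM final) to FITC-labeled PTAP peptide (50 nM final) in HEPES pH 7.5 buffer with NaCl, Tween 20, EDTA, TCEP. Compounds added before peptide; binding 20 min at RT.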
Tb PFK block = blocks T. brucei phosphofructokinase. O15648. T. brucei PFK, ADP-Glo luminescence. Potency, µM (highest dose often 57.5 µM), for the others: top-dose activity, negative = inhibition, usual class: inhibitors. 0.17% of 330,000 active. AID 485367; active = well fitted inhibition curve with a large enough effect; inconclusive = small, poorly fitted or top-dose-only effect, or effect the other way;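 also: potency is read from the fitted curve at half-maximal effect; 0% = uninhibited 1x PFK enzyme wells and -100% = no-enzyme wells; nearly all actives have a fitted effect of over 60% in size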
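1.25 nM PFK with 0.5 mM F6P and 0.1 mM ATP in 0.1 M TEA pH 8.0, 5 mM MgCl2, incubated 45 min at room temperature; ADP measured by ADP-Glo luminescence; compounds titrated up to 57 uM.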
hERG WT inh = inhibitors of human wildtype KCNH2 potassium channel; 0.37% of 340,000 active; Q12809; U2OS, BacMam KCNH2, thallium flux FluxOr; hits give low values; AID 720551; activity change, % at 1.84 µM;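 active = maximum activity change below -70%; inconclusive = maximum activity change between -70% and -50%; inactive = maximum activity change above -50%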; also: % is scaled to controls: 0 for no effect and ±100 for the full control effect
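U2OS cells were transduced with wild-type KCNH2 virus (2.03 x 10^8 / mL) for 4 h at room temperature, then cultured overnight at 37 C. Thallium flux was read with FluxOr dye. Rate constants were normalized to DMSO controls.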
Active calls of the source: *; ? = inconclusive; . = not tested or not shown. Rows were chosen to be rich in hits. Some 1.2% of all compounds tested hit in one or more screens of this group.

SMILES	KCNH2 3.1 block	PTAP TSG101 blk	Tb PFK block	hERG WT inh
O=C(COC(=O)c1ccccc1Cl)NC(=O)NCc1ccccc1	-226*	-2%	0%	-139*
O=C(C1CCN(CC2CC=CCC2)CC1)N(CCc1ccccc1)Cc1ccccc1 (stereo not drawn)	.	1%	-9%	-4
COc1ccc(N2CCN(CCCNC(=O)CCC(=O)N3CCOc4ccc(Cl)cc43)CC2)cc1	-80*	-10%	-24%	36
O=C(NCC(c1ccco1)N1CCc2ccccc2C1)c1ccc(Cl)c([N+](=O)[O-])c1 (stereo not drawn)	-2	-3%	0%	3
COC(=O)[C@H](CC(C)C)NC(=O)N1CCCCC1	-126*	-6%	0%	0
Cc1cc(N2CCN(S(=O)(=O)c3ccc(Cl)c(Cl)c3)CC2)c2ccccc2n1	-113*	-3%	4%	?
Cc1cc(C)c2c(n1)sc1c(-c3ccccc3)c(C#N)c(N)nc12	-184*	0%	2%	-244*
COc1ccccc1OC(C)C(=O)N(Cc1ccco1)C1CCS(=O)(=O)C1 (stereo not drawn)	15	-2%	-3%	3
Cc1cc(NC(=O)CSCC(=O)N(C)Cc2ccc(Cl)c(Cl)c2)no1	10	-4%	-17%	-95*
COc1ccc(/C=N/NC(=O)c2cccnc2)cc1CN1CCN(c2ccc(F)cc2)CC1	-80*	-4%	-2%	-18
COc1ccc(C(=O)c2cn[nH]c2-c2cc(C)ccc2O)cc1	13	-9%	-2%	-7
CCOC(=O)c1cc2c(ccn2C)n1Cc1ccccc1Cl	-89*	-2%	2%	.
Cc1ccc([C@@H]2CC(=O)[C@@H]3CN(S(=O)(=O)c4ccc(C)cc4)[C@H](c4ccc(Cl)cc4)C[C@@H]3N2S(=O)(=O)c2ccc(C)cc2)cc1	2	.	.	1
CC(Nc1cc(C)cc(C)c1)=[N+](C)CCNS(=O)(=O)c1ccc(Cl)cc1	-95*	-5%	4%	15
O=C(CCC(=O)N1CCOc2ccc(Cl)cc21)NCCCN1CCN(c2ccccc2F)CC1	-10	1%	?	30
CC(=O)Nc1c(C(=O)Nc2ccc3c(c2)OCO3)oc2ccccc12	6	-6%	0%	-72*
OCC[C@@H]1C[C@@H](O)[C@H](O)[C@@]2(OCc3ccccc32)O1	23	0%	-1%	-1
C=CCn1c(=O)c(C(C)=O)cn(N(C)c2ncc(C(F)(F)F)cc2Cl)c1=O	-114*	-6%	-2%	-2
Clc1ccc2nc(C3CCN(Cc4nnnn4C4CCCCC4)CC3)[nH]c2c1	-28	-4%	-4%	-5
O=C(c1cc2ccccc2oc1=O)N(Cc1cccs1)C1CCS(=O)(=O)C1 (stereo not drawn)	-163*	0%	7%	-174*
COc1ccc(S(=O)(=O)Nc2ccc3c(c2)C(=O)N([C@H](C)CO)C[C@H](C)[C@@H](CN(C)S(=O)(=O)c2cn(C)cn2)OCCCC[C@H](C)O3)cc1	4	.	.	9
NCCNc1ccc(C(=O)N2c3ccccc3Sc3ccccc32)cc1[N+](=O)[O-]	-175*	0%	0%	8
CCCN1CCN(C(=O)c2ccc3[nH]c(C)c(C)c3c2)CC1	-8	.	.	-8
OCC1(CCOc2ccccc2)CCN(Cc2cn[nH]c2-c2ccc(F)cc2)CC1	-104*	-7%	-5%	?
COC(=O)c1ccc(OCC2c3cc(OC)c(OC)cc3CCN2C(=O)c2ccco2)cc1 (stereo not drawn)	-173*	-3%	-3%	-3
SMILES	KCNH2 3.1 block	PTAP TSG101 blk	Tb PFK block	hERG WT inh
COC(=O)c1ccc(Cn2cnc3c(cnn3-c3ccc(Cl)cc3)c2=O)o1	-75*	-3%	0%	-7
CCN1CCN(Cc2ccc(NC(=O)c3cc(NC(=O)C(=O)c4c[nH]c5ccccc45)cc(OC)c3)cc2C(F)(F)F)CC1	-9	-6%	1%	18
CCOC(=O)C1CCCN(c2nc3ccccc3nc2C(C#N)C(=O)OCC)C1 (stereo not drawn)	-21	-2%	-2%	3
CCN(C(=O)COC(=O)/C=C/c1ccc(OC(F)F)c(OC)c1)C1CCS(=O)(=O)C1 (stereo not drawn)	-5	0%	-5%	11
CCC(C(=O)N1CCOCC1)n1nc(C)n2c(cc3cc(C)ccc32)c1=O (stereo not drawn)	-1	-7%	1%	-2
Cc1c(C(=O)NCCSCc2ccccc2)cccc1[N+](=O)[O-]	-77*	-4%	-4%	4
CCOc1ccc2[nH]c(=O)c(CN(CCO)C(=O)c3ccc(Br)cc3)cc2c1	-140*	1%	0%	-6
CN(Cc1ccco1)c1ncnc2ccc(-c3cccc(Cl)c3)cc12	.	.	3%	.
CC(=O)NC12CC3CC(C1)CC(C(=O)Nc1ccc(C)c(S(=O)(=O)N4CCCCCC4)c1)(C3)C2	14	-1%	.	-4
Cc1c(NS(C)(=O)=O)cccc1-c1nc2cccnc2s1	-1	-2%	0%	2
Cc1ccc(CNC(=O)CSc2nc3ccsc3c(=O)n2Cc2ccccn2)cc1	-5	-3%	-5%	2
O=C(c1cc(-c2cccc(O)c2)on1)N1CCCC1	-188*	-8%	0%	-228*
CCN(CC(=O)NCCc1ccc(S(N)(=O)=O)cc1)Cc1ccccc1	-74*	-9%	3%	8
Cc1c(O)c(S(=O)c2ccccc2)c(=O)n(-c2ccccc2)c1-c1ccccc1 (stereo not drawn)	9	1%	-9%	3
C=CCC1NS(=O)(=O)OC(CCc2ccccc2)C1O (stereo not drawn)	-1	-2%	-1%	-26
O=C(Nc1ccccc1NC(=O)c1ccccc1F)c1ccccc1F	14	-2%	6%	-89*
CCN1C(=NCCc2ccc(Br)cc2)N[C@@H](c2ccccc2)[C@H](C(=O)OC)[C@H]1C	-79*	0%	1%	-13
OCC1(Cc2ccccc2Cl)CCN(C/C=C/c2ccccc2)CC1	-3	-11%	-6%	35
COc1ccc(/C=N/NC(=O)c2ccoc2C)cc1CN1CCN(c2ccc(F)cc2)CC1	-110*	1%	-20%	-49
CC(/C=N/NC(=O)c1ccc(Br)cc1)=C\c1ccccc1	?	-8%	-19%	-5
COc1ccc(N2CCN(Cc3nc(N)nc(Nc4ccc(C)c(Cl)c4)n3)CC2)cc1	-73*	-13%	1%	31
O=C(COC(=O)C1COc2ccccc2O1)NC1CCCCC1 (stereo not drawn)	6	-1%	2%	-9
C[N+](C)(C)CCC(=O)N1C/C(=C/c2ccccc2)C(=O)/C(=C\c2ccccc2)C1	.	0%	.	-5
COc1ccc(C(=O)CNc2cccc(F)c2)cc1	-91*	-3%	-18%	2
Cc1cccc(C(=O)OCC(=O)N2CCCCCC2)c1C	1	-5%	3%	-4
Cc1cccc(CN2C(=O)/C(=C\c3ccc(C(=O)NCCN4CCOCC4)cc3)Sc3ccccc32)c1	-81*	-5%	-1%	-5
COC(C(=O)NNS(=O)(=O)c1ccc([N+](=O)[O-])cc1)c1ccccc1 (stereo not drawn)	-4	0%	1%	1
